In PubChem BioAssay AID623911 (Vanderbilt High Throughput Screening Facility, 2012):
Among all 2,100 compounds or so, about 770 (37%) were called active. The list shows a part of the results. Unmarked numbers belong to inactive results.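 Rule for the calls: active = by-eye trace score of 1 for enhancers or -1 for inhibitors, so actives lie on both sides (some results past the limit were not filed as active); inactive = score 0, or 3 fluorescent, or 4 baseline rise.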

Biological target: G protein-activated inward rectifier potassium channel 2 (Homo sapiens) + G protein-activated inward rectifier potassium channel 1 (Homo sapiens) (UniProt P48051+P48549)
Sequence (P48051 whole entry, looked up): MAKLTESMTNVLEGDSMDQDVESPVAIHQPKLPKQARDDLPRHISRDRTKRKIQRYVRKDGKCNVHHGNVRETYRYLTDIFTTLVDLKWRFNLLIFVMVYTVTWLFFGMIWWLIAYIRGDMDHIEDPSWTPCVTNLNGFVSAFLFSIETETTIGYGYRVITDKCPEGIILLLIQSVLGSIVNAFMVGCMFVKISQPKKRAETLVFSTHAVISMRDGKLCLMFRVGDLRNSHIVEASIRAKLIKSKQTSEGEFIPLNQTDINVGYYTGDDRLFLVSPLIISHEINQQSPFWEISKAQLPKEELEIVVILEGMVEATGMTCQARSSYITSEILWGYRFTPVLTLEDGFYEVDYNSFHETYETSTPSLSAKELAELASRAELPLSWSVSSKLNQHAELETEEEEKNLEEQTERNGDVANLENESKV
Sequence (P48549 whole entry, looked up): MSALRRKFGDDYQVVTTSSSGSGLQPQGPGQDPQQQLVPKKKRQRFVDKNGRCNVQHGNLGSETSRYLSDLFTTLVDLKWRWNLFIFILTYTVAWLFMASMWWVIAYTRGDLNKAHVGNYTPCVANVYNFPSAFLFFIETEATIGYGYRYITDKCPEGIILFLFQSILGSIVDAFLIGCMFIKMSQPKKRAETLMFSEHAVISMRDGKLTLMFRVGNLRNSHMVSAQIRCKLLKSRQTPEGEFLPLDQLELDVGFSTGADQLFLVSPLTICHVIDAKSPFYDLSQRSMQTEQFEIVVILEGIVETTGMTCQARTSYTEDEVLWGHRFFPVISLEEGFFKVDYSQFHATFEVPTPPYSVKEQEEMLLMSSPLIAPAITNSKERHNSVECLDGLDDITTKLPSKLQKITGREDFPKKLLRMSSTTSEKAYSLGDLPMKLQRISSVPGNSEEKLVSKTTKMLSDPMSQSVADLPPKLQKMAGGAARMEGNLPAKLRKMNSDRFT
Experiment: GIRK1/2 thallium flux modulators, retest, confirmation, cell-based, HEK293 rmGlu8/hGIRK1/2, FluoZin-2 (AID 623911)
Conditions: HEK293 rmGlu8/hGIRK1/2, thallium flux FluoZin-2; actives lie on both sides; glutamate co-added at its EC20 level

| Compound | manual score |
| --- | --- |
| Cc1cc(=S)[nH]c2c(C)cccc12 | 1 (active) |
| CC(C)n1c(=S)[nH]c2ccccc2c1=O | 1 (active) |
| Cc1sc2c(c1C)CN(C1CC(C)(C)NC(C)(C)C1)CN2C(=O)c1ccco1 | -1 (active) |
| COc1cccc(/C=N/n2c(=S)n(C)c3ccccc32)c1OC | 0 |
| CCC1Oc2ccc(C)cc2N(CC(=O)N(Cc2ccc(C)o2)C2CCCC2)C1=O (stereo unspecified) | -1 (active) |
| CCNC(=S)NNC(=O)c1cccn(Cc2ccc(Cl)cc2)c1=O | 0 |
| Cc1cc(C)c2nc(SC(C)C(=O)NCC(=O)Nc3ccc(F)c(F)c3F)cc(C)c2c1 (stereo unspecified) | 0 |
| CCOC(=O)Cc1csc(NC(=O)Nc2ccccc2)n1 | 1 (active) |
| O=c1c(O)c(-c2cccs2)oc2ccccc12 | 3 |
| O=C(CSc1nc2ccccc2c(=O)n1CC1CCCO1)N1CCN(c2ccccc2)CC1 (stereo unspecified) | 0 |
| Cc1cc(C)c(NC(=O)/C(=C/c2ccco2)c2ccccc2)c(C)c1 | 0 |
| CCN(CC)C(=S)SCC(=O)Nc1nc(=O)c2ccccc2s1 | 0 |
| Cc1cc(C)c2nc(SCC(=O)NCCC3=CCCCC3)cc(C)c2c1 | 1 (active) |
| COc1cccc(NC(=O)C(Sc2nc3ccccc3c(=O)n2CC(C)C)c2ccccc2)c1 (stereo unspecified) | 0 |
| Cc1c(N2C(=O)CS/C2=N\N=C\c2ccccc2O)c(=O)n(-c2ccccc2)n1C | 0 |
| O=C(c1ccc(Br)o1)N1CCN(c2ccc3nnc(-c4ccc(F)cc4)n3n2)CC1 | 0 |

| Compound | manual score |
| --- | --- |
| CC(=O)c1ccc(OC(=O)N(c2ccccc2)c2ccccc2)cc1 | 0 |
| O=C(NC(=S)N(CCCCO)C1CCCCC1)c1sc2ccccc2c1Cl | 1 (active) |
| COc1ccc(CO/N=C/c2c(C)[nH]c(=O)[nH]c2=O)cc1 | 0 |
| Fc1cccc2sc(Nc3nc4ccccc4s3)nc12 | 0 |
| COc1ccc(NC2=Nc3cccc4cccc2c34)cc1OC | 0 |
| O=C1c2ccccc2C(Nc2ccc3c(c2)OCCO3)N1Cc1ccccc1 (stereo unspecified) | -1 (active) |
| CSc1ccccc1C(=O)Nc1cccc(C(C)=O)c1 | 0 |
| Cc1ccc2cccc(Oc3nnnn3-c3ccccc3)c2n1 | -1 (active) |
| O=C(COc1ccccc1)NC(=S)Nc1ccc2c(c1)Cc1ccccc1-2 | 0 |
| CC(C)(C)NC(=O)C(=O)NNC(=O)COc1ccc(Br)cc1 | 1 (active) |
| O=C(COc1ccccc1)NC(=S)Nc1ccc2c3c(cccc13)CC2 | 0.5 |
| Cc1ccccc1-n1nnc2c(=O)oc3ccccc3c21 | 0 |
| COc1cccc(C(=O)NCc2cn3ccsc3n2)c1 | 0 |
| Cc1ccc(Nc2n[nH]c(C)c2[N+](=O)[O-])cc1C | -0.5 |
| CCCSc1nnc(Nc2ccccc2C)s1 | 1 (active) |
